aSyn UTR act: Activators working through SNCA 5'UTR binding (MLPCN); alpha-synuclein 5'UTR reporter, activators screen; activity score, % (tested at 7.5 µM), hits read low; hit rate 7.1% among 300,000; in the data active = activity score below about -60%
Starred values were filed as active, the others as inactive. The list is a sample of the results.

SMILES	aSyn UTR act
Cc1cccc(C(=O)Oc2ccc(/C=N/O)cc2)c1	-71.8*
Cc1cc(C(=O)COC(=O)Cc2n[nH]c(=O)c3ccccc23)c(C)n1-c1ccc2c(c1)OCCO2	-99.7*
CCC(C)c1ccc(NC(=O)Nc2cnccn2)cc1 (stereo not drawn)	-188.1*
Cc1cc(C(=O)COC(=O)c2ccc[nH]c2=O)c(C)n1C	-67.9*
COc1cc(/C=N/NC(=O)c2cccc([N+](=O)[O-])c2)ccc1OCc1ccc(C)cc1	-98.6*
COc1ccccc1N=C(C)C1=C(O)CC(c2ccccc2)CC1=O (stereo not drawn)	121.7
CC(=O)C(C)Oc1ccc2c3c(c(=O)oc2c1)CCCCC3 (stereo not drawn)	-109.2*
N/C(=N\OC(=O)COc1ccc2ccccc2c1Br)c1ccncc1	-92.4*
O=[N+]([O-])c1ccccc1N/N=C/c1ccccc1	-231.0*
O=C(NCCCc1ccccc1)c1ccccc1O	-139.9*
CN(C)CCN(C(=O)c1ccc2ccccc2c1)c1nc2cc3c(cc2s1)OCCO3	-74.5*
COC(=O)c1sccc1-c1ccc(/C=N/OC(=O)c2ccccc2)o1	-69.0*
C/C(N)=C(/C#N)C(=O)COC(=O)c1cccc2ccccc12	-62.5*
COc1ccc(/C=C2\SC(=O)N(CCNC(=O)C3=COCCO3)C2=O)cc1	-128.9*
COc1ccccc1N1CCN(/N=C/C=C\c2ccco2)CC1	-135.7*
Cc1ccc(Nc2nc(C)cs2)cc1	-125.3*
CCOc1ccccc1/C=C/C(=O)c1ccc(Cl)cc1	-79.7*
O=C(Nc1ccc(Cl)cc1Cl)c1ccc2ncsc2c1	-177.4*
Cc1ccc(-c2csc(=S)[nH]2)cc1	-113.3*
Fc1ccc(/C=N/Nc2ncnc3nc[nH]c23)cc1F	-74.4*
COc1cc(N)ccc1C(=O)O	-76.0*
CCOC(=O)c1ccc(Nc2nc(C)cc(C)n2)cc1	-104.4*
CSc1nncc(/C(C)=N\Nc2ccccc2C)n1	-81.3*
Cc1ccc(CC(=O)Nc2nc3ccccc3s2)cc1	-95.8*
O=C(Nc1ccccc1)Nc1cc(OCC(F)(F)F)cc(OCC(F)(F)F)c1	74.4
SMILES	aSyn UTR act
O=C(NCCc1ccccc1)Nc1cccc(Cl)c1	-87.9*
COc1ccc(C(=O)Nc2ccc3[nH]ccc3c2)cc1	66.4
O=C(NNC(=S)NC(=O)c1sc2ccccc2c1Cl)c1ccc(Cl)cc1	-67.0*
COc1ccc(-c2oc3ccc(N4CCOCC4)cc3c2C#CCO)cc1	-91.9*
CCN(CC)c1ccc(/C=N/N2CCOCC2)cc1	-151.5*
COc1cc(C(=O)NCC(=O)N2CCN(S(=O)(=O)c3cc(C)ccc3C)CC2)cc(OC)c1OC	-75.0*
COC(=O)c1cccc(NC(=O)c2cc3sccc3n2C)c1	-76.0*
Cc1cccc(N/N=C/c2ccc(C)s2)c1	-180.0*
O=C(Cn1nnc(-c2ccccc2)n1)N1CCCCC1	-70.3*
CCc1ccc(Nc2nnc(SCC(=O)Nc3cccnc3Cl)s2)cc1	-64.4*
Cc1cc(NC(=O)Nc2ccc(Cl)cc2)no1	-109.6*
COCCN=C1NN=C(c2ccc(C)c([N+](=O)[O-])c2)CS1	-108.3*
N/C(=N\OC(=O)c1ccc(Cl)cc1)c1ccccn1	62.5
O=C(CCCN1CCOCC1)c1ccc2c(c1)OCCO2	-80.7*
CC(C)C(=O)NC(c1ccc(Cl)cc1Cl)c1ccc2cccnc2c1O (stereo not drawn)	92.3
CCCC(=O)Nc1nc(C)c(-c2csc(Nc3cc(OC)ccc3OC)n2)s1	61.2
Cc1ccc(/C(N)=N/OC(=O)c2cccs2)cc1	-124.4*
Cc1cc(NC(=O)Nc2ccc(C)c(C)c2)no1	-122.7*
C=CCN=Cc1sc2ccc(OCC)cc2c1O	-115.3*
C/C(CC(=O)NCc1ccccc1Cl)=N/NC(=O)c1ccccn1	-115.9*
CCOc1cc(/C=C2/NC(=O)N(CC(=O)OC)C2=O)ccc1O	-66.0*
Nc1ccc2oc(-c3ccccc3Cl)cc(=O)c2c1O	-63.5*
COc1cccc(NC(=O)NCc2ccccc2Cl)c1	-72.9*
CCO[C@H]1OC(C(=O)NCc2nc3ccccc3[nH]2)=C[C@@H](C2CC2)[C@@H]1CCCO	79.9
Cc1ccc2nc(-c3ccc4c(c3)NC(=O)CO4)cn2c1	-80.0*
SMILES	aSyn UTR act
COc1ccc2c(c1)-c1nc(NC(=O)c3cccs3)sc1CC2	-122.3*
Cc1ccnc(NC(=O)c2cccc(OC(F)F)c2)n1	-77.4*
C/C(=N\Nc1nc(Cl)c(Cl)cc1Cl)c1ccc(S(=O)(=O)NCc2ccco2)cc1	-63.8*
N#C/C(=N\Nc1ccc(Cl)c(Cl)c1)C(=O)C1CC1	-97.3*
Cc1ccc(C(=O)NC(=S)Nc2ccc3c(c2)OCCO3)c(C)c1	-136.6*
COc1ccc(-c2noc(-c3ccoc3C)n2)cc1	-142.9*
COc1ccc(OC)c(S(=O)(=O)ON2C(=O)c3ccccc3C2=O)c1	-90.3*
N#CC1=C(N)Oc2cc(N)ccc2C1c1cccc(Br)c1 (stereo not drawn)	118.8
COc1cccc(/C=N/Nc2nnc3c(n2)[nH]c2ccccc23)c1OC	-83.7*
Cc1cc(NC(=O)c2sc3ccccc3c2O)no1	-64.4*
CCOC(=O)c1cc(-c2ccccc2)sc1N	-94.1*
CCCC(=O)N1CCc2cc(-c3nc(N)sc3C)ccc21	-208.1*
CC(C(=O)N1CCCCC1)n1sc2ccccc2c1=O (stereo not drawn)	-133.7*
O=C1CN(C(=O)c2cccc(Br)c2)c2ccccc2N1	-84.6*
O=[N+]([O-])c1cccc2ccc(/C=C/c3ccc(C(F)(F)F)cc3)nc12	-94.0*
O=C(NCCc1ccccc1)c1ccccc1NC(=O)C1CCCCC1C(=O)O (stereo not drawn)	-146.3*
COc1ccc(C(=O)CSc2nccn2C)cc1	-80.3*
Cc1ccc(COc2cccc(/C=N/NC(=O)c3nnn(-c4nonc4N)c3C)c2)cc1	-152.3*
Cc1cccnc1Nc1nc(-c2ccc(O)cc2O)cs1	-187.9*
O=C(N/N=C/c1ccc(N2CCOCC2)s1)c1ccccc1Cl	-116.0*
O=C(c1ccc([N+](=O)[O-])cc1)n1nc(-c2ccccc2)nc1NCc1ccccc1	-67.2*
COC(=O)c1sc(NC(=O)c2ccco2)nc1C	-69.0*
CCOC(=O)c1ccc(S(=O)(=O)NCCN(CC)CC)cc1	51.6
CN1CCN(CCCNC(=O)c2cc3c(=O)n(C)c4ccccc4c3s2)CC1	-73.8*
CN1/C(=C/C(=O)c2nc(S(C)(=O)=O)ncc2Cl)C(C)(C)c2ccccc21	57.1
SMILES	aSyn UTR act
Fc1cccc(Cl)c1CSc1nnc(-c2ccncc2)o1	-109.1*
CCCOc1ccc(/C=N/NC(=S)Nc2ccccc2[N+](=O)[O-])c(O)c1	100.6
Fc1cccc(/C=N/N=C/c2cccc(F)c2)c1	-62.1*
Cc1ccccc1Nc1nc(N)nc(COC(=O)c2cccn2C)n1	-122.0*
O=C(c1ccc(CS(=O)Cc2ccccc2Cl)o1)N1CCN(c2ccccn2)CC1 (stereo not drawn)	-84.9*
COCCSc1nnc(NC(=O)c2ccc3c(c2)OCO3)s1	-118.2*
Oc1cccc(Nc2ncnc3c2oc2ccccc23)c1	-134.5*
Cc1ccc(NC(=O)NCc2ccc3c(c2)OCO3)cc1C	-79.0*
CN1CCC(Oc2ccc(Sc3ccccc3)cc2)CC1	-76.8*
CC(=O)c1cccc(OCc2cc(C(=O)N(C)Cc3cnccn3)no2)c1	-85.4*
COc1ccc(-n2nc3cc(C)c(NC(=S)NC(=O)c4ccccc4C)cc3n2)cc1	-172.7*
Cc1cc(SCC(=O)c2ccccc2)n2ncc(-c3ccccc3)c2n1	-138.0*
Cn1cccc1/C=C1\SC(=O)N(c2ccccc2)C1=O	-115.3*

Compound activity as filed in PubChem BioAssay.
